The nature of experiment [1]: NCI Yeast Anticancer Drug Screen. Data for the rad50 strain (AID 155).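 Also: 0% = growth of vehicle-only cultures of the same strain.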 Conditions: S. cerevisiae rad50 strain growth inhibition, hits give high values. The gist of the method: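 Genetically altered yeast (DNA repair pathway); compound treatment; growth inhibition vs vehicle ctrl.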
Experiment [2] is described as follows: NCI Yeast Anticancer Drug Screen. Data for the mec2-1 strain (AID 157). Conditions: S. cerevisiae mec2-1 strain, hits give high values. The gist of the method:
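Using mec2-1 yeast: add compound, measure growth, express inhibition versus vehicle-treated cultures.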

A short description of experiment [3]: NCI Yeast Anticancer Drug Screen. Data for the sgs1 mgt1 strain (AID 161).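 Also: 0% = growth of cultures given vehicle only.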 The settings on record: S. cerevisiae sgs1 mgt1 strain, hits give high values. The gist of the method:
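Percent growth inhibition was derived by comparing compound-exposed mutant yeast with vehicle-exposed cultures. The strain carries alterations in DNA damage repair.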

A short description of experiment [4]: NCI Yeast Anticancer Drug Screen. Data for the cln2 rad14 strain (AID 165).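 Also: 0% = growth equal to vehicle treated cultures.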 Conditions: S. cerevisiae cln2 rad14 strain, hits give high values. The gist of the method: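 Yeast strain cln2 rad14, bearing defects in cell cycle control and DNA repair, serves as the test system; values reflect growth inhibition compared with vehicle.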
A short description of experiment [5]: NCI Yeast Anticancer Drug Screen. Data for the bub3 strain (AID 167). Conditions: S. cerevisiae bub3 mutant strain, hits give high values. The gist of the method: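 Yeast carrying a defined mutation is treated with each compound, and growth is compared with that of vehicle-exposed cells to give inhibition.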
A short description of experiment [6]: NCI Yeast Anticancer Drug Screen. Data for the mlh1 rad18 strain (AID 175). The settings on record: S. cerevisiae mlh1 rad18 strain growth inhibition, hits give high values. The gist of the method:
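Steps: expose repair-defective yeast to compound; measure growth; express inhibition against vehicle-treated controls.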

[7] abbreviates: at 5.0 µM (retest, dose inferred, filed as 0.5).
Setting [8] is: at 50.0 µM (retest, dose inferred, filed as 5.0).

About 79,000 compounds went through this panel and 15% of them were active in at least one assay; those are over-represented in the sample as a whole. Unmarked numbers belong to inactive results. Activity calls are given as the source filed them. Rule as the data show it: active = growth inhibition above about 70%; inactive = the rest.

This note sets out measurements from PubChem BioAssay (NCI).

Consider `O=C1C(=C2C(=O)c3ccccc3[N+]2=O)N([O-])c2ccccc21`, for which the growth inhibition is -2% in experiment [1] (setting [7]); 36% in experiment [1] (setting [8]); 69% in experiment [1] (at 50.0 µM); -6% in experiment [2] (setting [7]); 59% in experiment [2] (setting [8]); 56% in experiment [2] (at 50.0 µM). Besides, the growth inhibition is -3% in experiment [3] (setting [7]); 52% in experiment [3] (setting [8]); 84.3% (active) in experiment [3] (at 50.0 µM); -10% in experiment [4] (setting [7]); 15% in experiment [4] (setting [8]); 68% in experiment [4] (at 50.0 µM). The growth inhibition was -6% in experiment [5] (setting [7]); 31% in experiment [5] (setting [8]); 57.8% in experiment [5] (at 50.0 µM); -5% in experiment [6] (setting [7]); 56% in experiment [6] (setting [8]); 85.5% (active) in experiment [6] (at 50.0 µM).
With `C[n+]1c(/C=C/c2ccc(Cl)cc2)sc2ccccc21`, the growth inhibition in experiment [1] (setting [7]) was -4%; in experiment [1] (setting [8]), 36%; in experiment [1] (at 50.0 µM), 60.5%; in experiment [2] (setting [7]), -6%; in experiment [2] (setting [8]), 51%; in experiment [2] (at 50.0 µM) it was 51.9%. Besides, the growth inhibition in experiment [3] (setting [7]) was -11%; in experiment [3] (setting [8]), 36%; in experiment [3] (at 50.0 µM), 73% (active); in experiment [4] (setting [7]), 1%; in experiment [4] (setting [8]) it was 28%; in experiment [4] (at 50.0 µM), 75.2% (active). The growth inhibition was -12% in experiment [5] (setting [7]); 34% in experiment [5] (setting [8]); 29.6% in experiment [5] (at 50.0 µM); 11% in experiment [6] (setting [7]); 50% in experiment [6] (setting [8]); 78.8% (active) in experiment [6] (at 50.0 µM).
As for `CC(=O)Oc1ccc(C)cc1C(C)(C)C`, the growth inhibition in experiment [1] (setting [7]) was -1%; in experiment [1] (setting [8]), 0%; in experiment [1] (at 50.0 µM), 57.6%; in experiment [2] (setting [7]) it was 1%; in experiment [2] (setting [8]) it was -4%; in experiment [2] (at 50.0 µM), 54.8%. The growth inhibition is -2% in experiment [3] (setting [7]); -2% in experiment [3] (setting [8]); 59.1% in experiment [3] (at 50.0 µM); 1% in experiment [4] (setting [7]); -1% in experiment [4] (setting [8]); 28.7% in experiment [4] (at 50.0 µM). In addition, the growth inhibition in experiment [5] (setting [7]) was 0%; in experiment [5] (setting [8]), -7%; in experiment [5] (at 50.0 µM) it was 59.3%; in experiment [6] (setting [7]), -1%; in experiment [6] (setting [8]), 0%; in experiment [6] (at 50.0 µM) it was 74.2% (active).
With `CN(Cc1cc(Br)cc(Br)c1O)Cc1c[nH]c2ccccc12`, the growth inhibition in experiment [1] (setting [7]) was -1%; in experiment [1] (setting [8]) it was 8%; in experiment [1] (at 50.0 µM), 68.1%; in experiment [2] (setting [7]), 12%; in experiment [2] (setting [8]), 31%; in experiment [2] (at 50.0 µM), 31.1%. Also, the growth inhibition in experiment [3] (setting [7]) is 0%; in experiment [3] (setting [8]) it was 14%; in experiment [3] (at 50.0 µM), 86.4% (active); in experiment [4] (setting [7]), -2%; in experiment [4] (setting [8]), 0%; in experiment [4] (at 50.0 µM), 62.2%. The growth inhibition was -4% in experiment [5] (setting [7]); -1% in experiment [5] (setting [8]); 40.9% in experiment [5] (at 50.0 µM); 36% in experiment [6] (setting [7]); 48% in experiment [6] (setting [8]); 74.5% (active) in experiment [6] (at 50.0 µM).
As to `Cn1c2c(c3ccccc31)CCN(CCCN1CCN(c3ccccc3)CC1)C2=O`, the growth inhibition is 49% in experiment [1] (setting [7]); 49% in experiment [1] (setting [8]); 90.1% (active) in experiment [1] (at 50.0 µM); 43% in experiment [2] (setting [7]); 43% in experiment [2] (setting [8]); 89.2% (active) in experiment [2] (at 50.0 µM). Moreover, the growth inhibition was 58% in experiment [3] (setting [7]); 58% in experiment [3] (setting [8]); 90.4% (active) in experiment [3] (at 50.0 µM); 38% in experiment [4] (setting [7]); 38% in experiment [4] (setting [8]); 91.5% (active) in experiment [4] (at 50.0 µM). In addition, the growth inhibition was 51% in experiment [5] (setting [7]); 51% in experiment [5] (setting [8]); 91.3% (active) in experiment [5] (at 50.0 µM); 41% in experiment [6] (setting [7]); 41% in experiment [6] (setting [8]); 84.7% (active) in experiment [6] (at 50.0 µM).
As to `CN(C)C1CCC2C(=C1OC(=O)c1ccccc1)C=Cc1ccccc12` (stereo not given), the growth inhibition in experiment [1] (setting [7]) is -1%; in experiment [1] (setting [8]), 11%; in experiment [1] (at 50.0 µM), 25%; in experiment [2] (setting [7]) it was 2%; in experiment [2] (setting [8]), 16%; in experiment [2] (at 50.0 µM), 13.4%. Moreover, the growth inhibition in experiment [3] (setting [7]) is 13%; in experiment [3] (setting [8]), 38%; in experiment [3] (at 50.0 µM), 31.9%; in experiment [4] (setting [7]) it was 4%; in experiment [4] (setting [8]), 7%; in experiment [4] (at 50.0 µM), -1.4%. In addition, the growth inhibition was 0% in experiment [5] (setting [7]); 12% in experiment [5] (setting [8]); 22.9% in experiment [5] (at 50.0 µM); 21% in experiment [6] (setting [7]); 53% in experiment [6] (setting [8]); 67.5% in experiment [6] (at 50.0 µM).
As for `CCCCCCCCCCCC(=O)OCCN(CCOC(=O)CCCCCCCCCCC)C(=O)COC(=O)CCCCCCCCCCC`, the growth inhibition in experiment [1] (setting [7]) was -4%; in experiment [1] (setting [8]) it was 39%; in experiment [1] (at 50.0 µM) it was 99.4% (active); in experiment [2] (setting [7]) it was 1%; in experiment [2] (setting [8]), 94% (active); in experiment [2] (at 50.0 µM) it was 99.7% (active). Also, the growth inhibition was 3% in experiment [3] (setting [7]); 92% (active) in experiment [3] (setting [8]); 99.8% (active) in experiment [3] (at 50.0 µM); -2% in experiment [4] (setting [7]); 81% (active) in experiment [4] (setting [8]); 99.3% (active) in experiment [4] (at 50.0 µM). Moreover, the growth inhibition in experiment [5] (setting [7]) was -2%; in experiment [5] (setting [8]), 60%; in experiment [5] (at 50.0 µM) it was 60.4%; in experiment [6] (setting [7]), 1%; in experiment [6] (setting [8]) it was 86% (active); in experiment [6] (at 50.0 µM), 99.3% (active).
`Cc1scnc1C(C#N)(c1ccccc1)c1ccccc1`: the growth inhibition in experiment [1] (setting [7]) is 9%; in experiment [1] (setting [8]) it was 97% (active); in experiment [1] (at 50.0 µM), 98.5% (active); in experiment [2] (setting [7]) it was 4%; in experiment [2] (setting [8]), 98% (active); in experiment [2] (at 50.0 µM), 98.5% (active). Besides, the growth inhibition was 4% in experiment [3] (setting [7]); 98% (active) in experiment [3] (setting [8]); 98.7% (active) in experiment [3] (at 50.0 µM); 8% in experiment [4] (setting [7]); 98% (active) in experiment [4] (setting [8]); 98.5% (active) in experiment [4] (at 50.0 µM). Besides, the growth inhibition in experiment [5] (setting [7]) was 9%; in experiment [5] (setting [8]), 97% (active); in experiment [5] (at 50.0 µM), 98.8% (active); in experiment [6] (setting [7]), 7%; in experiment [6] (setting [8]), 97% (active); in experiment [6] (at 50.0 µM), 98.5% (active).
As to `COc1cc(OC)c(C2CC(C)(OC)Oc3cc4c(cc32)OCO4)c(OC)c1` (stereo not given), the growth inhibition in experiment [1] (setting [7]) was 4%; in experiment [1] (setting [8]), 10%; in experiment [1] (at 50.0 µM) it was 4.35%; in experiment [2] (setting [7]) it was 6%; in experiment [2] (setting [8]) it was 3%; in experiment [2] (at 50.0 µM), 17.1%. Further, the growth inhibition in experiment [3] (setting [7]) is 2%; in experiment [3] (setting [8]) it was 12%; in experiment [3] (at 50.0 µM) it was 3.8%; in experiment [4] (setting [7]), 5%; in experiment [4] (setting [8]) it was -4%; in experiment [4] (at 50.0 µM), 5.45%. For the same compound, the growth inhibition in experiment [5] (setting [7]) was 0%; in experiment [5] (setting [8]), -1%; in experiment [5] (at 50.0 µM), -2.6%; in experiment [6] (setting [7]) it was 5%; in experiment [6] (setting [8]) it was 19%; in experiment [6] (at 50.0 µM), 27.9%.
Consider `CNC(=O)OCC1=CC(=O)C(OC)=C(OC)C1=O`, for which the growth inhibition in experiment [1] (setting [7]) was -15%; in experiment [1] (setting [8]), -8%; in experiment [1] (at 50.0 µM), 4.5%; in experiment [2] (setting [7]), -12%; in experiment [2] (setting [8]), -14%; in experiment [2] (at 50.0 µM), 11.9%. Further, the growth inhibition in experiment [3] (setting [7]) was -10%; in experiment [3] (setting [8]), -2%; in experiment [3] (at 50.0 µM), 28.4%; in experiment [4] (setting [7]) it was -6%; in experiment [4] (setting [8]), -5%; in experiment [4] (at 50.0 µM), 9.55%. The growth inhibition in experiment [5] (setting [7]) is -9%; in experiment [5] (setting [8]) it was -6%; in experiment [5] (at 50.0 µM), -20.6%; in experiment [6] (setting [7]) it was -8%; in experiment [6] (setting [8]), -5%; in experiment [6] (at 50.0 µM), 8.95%.
